Test results from PubChem BioAssay (NCI).
About 79,000 compounds went through this panel and 15% of them were active in at least one assay; those are over-represented in the sample as a whole. A number with no mark means an inactive call. The source made the active and inactive calls. Cut-off read from the data, not from the text of the source: active = growth inhibition above about 70%; inactive = the rest.

Legend:
[1] = NCI Yeast Anticancer Drug Screen. Data for the rad50 strain (AID 155);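 note: 0% = growth of vehicle-only cultures of the same strain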; details: S. cerevisiae rad50 strain growth inhibition; at 50.0 µM; hits give high values
Method in brief: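 DNA repair mutant yeast, compound exposure, growth read-out; inhibition is taken relative to vehicle.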

[2] = NCI Yeast Anticancer Drug Screen. Data for the mec2-1 strain (AID 157); details: S. cerevisiae mec2-1 strain, at 50.0 µM, hits give high values
Method in brief: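 Growth inhibition is read against vehicle-treated controls after compound exposure of the mec2-1 yeast strain, which is defective in DNA damage repair or cell cycle control.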

[3] = NCI Yeast Anticancer Drug Screen. Data for the sgs1 mgt1 strain (AID 161);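 note: 0% = growth of cultures given vehicle only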; details: S. cerevisiae sgs1 mgt1 strain, at 50.0 µM, hits give high values
Method in brief: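 This yeast growth screen uses a strain with defined DNA-repair lesions; compound-treated growth is compared with vehicle-treated growth.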

[4] = NCI Yeast Anticancer Drug Screen. Data for the cln2 rad14 strain (AID 165);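 note: 0% = growth equal to vehicle treated cultures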; details: S. cerevisiae cln2 rad14 strain, at 50.0 µM, hits give high values
Method in brief: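 Growth inhibition, relative to vehicle-treated controls, is the read-out. The test organism is a yeast strain with defined genetic alterations, cln2 rad14.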

[5] = NCI Yeast Anticancer Drug Screen. Data for the bub3 strain (AID 167); details: S. cerevisiae bub3 mutant strain, at 50.0 µM, hits give high values
Method in brief: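 In this screen, a yeast mutant lacking normal mitotic checkpoint function is challenged with compound. Relative growth versus vehicle gives the inhibition value.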

[6] = NCI Yeast Anticancer Drug Screen. Data for the mlh1 rad18 strain (AID 175); details: S. cerevisiae mlh1 rad18 strain growth inhibition; at 50.0 µM; hits give high values
Method in brief: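 Cells of a genetically altered yeast strain, deficient in DNA damage repair, were treated with compound. Their growth was then compared with that of vehicle-treated cultures to give inhibition.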

SMILES | growth inhibition [1] | growth inhibition [2] | growth inhibition [3] | growth inhibition [4] [%] | growth inhibition [5] | growth inhibition [6]
CCOC(=O)C(CSC(=O)c1ccccc1)NC(=O)OCc1ccccc1 (stereo unspecified) | 40.4% | -3.35% | 21.2% | -29.6 | 2.65% | 20.1%
CC(C)(Oc1ccccc1)C(=O)Sc1c(-c2ccccc2)c(=O)n(-c2ccccc2)c(=S)n1-c1ccccc1 | 13.2% | -14.8% | -15.3% | -5.4 | -13.2% | -6.95%
CNC(=O)OCc1c(COC(=O)NC)c(-c2ccc(F)cc2)n2c1CCC2 | 23.8% | 12.7% | -15.9% | 18.7 | 7.55% | 52.6%
O=C(Nc1cccc2c1C(=O)c1cc(Cl)ccc1C2=O)c1ccccc1 | -2.7% | 0.1% | 4% | -38.9 | 5% | -2.3%
NC1(C(=O)O)CC(O)(c2ccccc2)C(O)(c2ccccc2)C1 (stereo unspecified) | -22.5% | -6.1% | -10% | 6.2 | 3.75% | -9.5%
Cc1c(Br)[n+](=O)c2ccccc2n1[O-] | 1.6% | 6.45% | 17.4% | 14.2 | 11.9% | 21.9%
COC(=O)CCC(CCc1ccccc1)(C(C)=O)C(C)=O | -2.4% | -13.1% | -16.5% | -4.05 | 19.3% | 7.7%
Cn1cnc([N+](=O)[O-])c1Sc1nnc(C(F)(F)F)n1C | -7.6% | -6.95% | -9.65% | 7.5 | 3.6% | -6.95%
Cc1cc2c(=O)c3ccccc3oc2c(C#N)c1C | 19.6% | 8.25% | 9.2% | -15.4 | 18.3% | 16.9%
O=C(C[n+]1ccccc1)c1ccc([N+](=O)[O-])cc1 | -3.35% | -2.2% | -4.45% | -30.1 | -6.7% | 38.7%
Clc1cccc(-c2ncc(-c3ccccc3)o2)c1 | 8.7% | -3.8% | -0.6% | -29.2 | 2.15% | 19.1%
C=C(C)C(=O)O[C@H]1C/C(CO)=C/CCC(=C)C(OC(C)=O)[C@H]2OC(=O)C(=C)[C@H]12 (stereo partly specified) | 10.4% | 36.8% | -0.9% | 6.85 | -21.9% | -20.2%
CCCCC(CC)CSC[N+](C)(CC)CC (stereo unspecified) | 45% | 24.8% | 22.4% | 1.5 | 15.9% | 20.6%
CCOC(=O)C(C#N)C1=CC(=O)C(=O)c2ccc(OC)cc21 (stereo unspecified) | 14% | 11.3% | -5.5% | 27.9 | -9.95% | 9.1%
O=C(NCc1ccccc1)C1C2CCC(C2)C1C(=O)NCc1ccccc1 (stereo unspecified) | -0.85% | 50.8% | -1.95% | -2.35 | 22.9% | -6.35%
CCOC(=O)Cc1nc2sc(C)c(-c3ccccc3)c2c(=O)[nH]1 | 32.4% | 19.6% | 27.5% | 3.35 | 17.2% | 31.4%
N#C/C(=C/NC(=S)Nc1ccccc1)C(N)=O | -31.6% | -30.8% | -26.8% | -20 | -15.7% | -16.5%
CCCc1cc(=O)oc2c3c(c4c(c12)OC(C)(C)C=C4)OC(C)[C@H](C)[C@@H]3O (stereo partly specified) | 14.4% | 11.4% | 32% | 8.85 | 19.8% | 26.1%
CCc1ccccc1NC(=O)Sc1cccc(C)c1 | -3% | 27% | 25.6% | -12.9 | 23% | -28.9%
CCOC(=O)c1noc(Oc2ccc(Cl)cc2Cl)n1 | -13.9% | 0.15% | -10.8% | -4.35 | -9.3% | 15.1%
CC(C)c1cccc(C(C)C)c1NC(=O)/C(Cc1nc2ccc(Cl)cc2[nH]c1=O)=N\NC(=O)C[N+](C)(C)C | 17.7% | 16.2% | -12.3% | 25.7 | 26.9% | 22.7%

SMILES | growth inhibition [1] | growth inhibition [2] | growth inhibition [3] | growth inhibition [4] [%] | growth inhibition [5] | growth inhibition [6]
Cc1cc(OCC(=O)O)c(C)cc1Cl | -21.6% | -17.1% | -12.5% | -0.25 | -7.5% | -13.6%
Brc1cccc(-c2nnc(-c3cccc4ccccc34)o2)c1 | 1% | -11.2% | 0.5% | -39.2 | 6.7% | -8.55%
CC(C)Nc1nc(N)nc(N)n1 | -11.1% | -17.6% | 2% | -20.1 | -17.6% | -5.2%
N#Cc1cccc(N2C(=O)c3ccc(C(=O)c4ccc5c(c4)C(=O)N(c4cccc(C#N)c4)C5=O)cc3C2=O)c1 | -25.9% | -16.3% | -49.5% | 23.8 | -0.7% | -12.3%
O=C(Cc1ccccc1CCO)NCCc1ccccc1 | 5.35% | 1.55% | -32.9% | 24.8 | -21.8% | -14.9%
Cc1c(O)c(=O)ccn1C1OC(CO)C(O)C1O (stereo unspecified) | 16.5% | 22.9% | 25.5% | -2.9 | 15.8% | 26%
C[s+]1c2ccccc2c2ccccc21 | -65.8% | -46.4% | -32.9% | -22.6 | -13.2% | -49.8%
Cc1ccc(Cl)cc1NC(=O)C(C)Oc1ccccc1 (stereo unspecified) | 4.45% | -1.85% | -2% | -4.75 | 30.1% | 13.9%
C(=C\c1cc(CCc2nc3ccccc3[nH]2)[nH]n1)/c1ccccc1 | -4.4% | -16.5% | -12.3% | 22.6 | -4.25% | -15.2%
O=S(=O)(c1ccccc1)c1ccc(CI)cc1 | 15.8% | 19.9% | 5.05% | 17.4 | 13.7% | 9.05%
O=C(OCCN=C1c2ccccc2CCc2ccccc21)c1ccccc1 | -12.2% | -6.45% | 18.9% | 6.8 | 37.3% | 0.4%
CCN(CCNc1cc(OC)cc2cccnc12)c1ccccc1 | 59.9% | 20.7% | 48.4% | 23.2 | 47% | 68.2%
CC1=CC(C)(C)NC(=S)N1c1cccc2c(S(=O)(=O)O)cccc12 | 5.05% | -20.8% | -11.2% | -32.3 | 4.55% | 6.3%
CC(C)CC(CC(C)C)NCC(C)OC(=O)c1ccc(N(C)C)cc1 (stereo unspecified) | 57.5% | -4.2% | 20.2% | -7.55 | 2.6% | 1.3%
c1ccc(CCN2CCCCCCCC2)nc1 | 1.35% | 7.9% | -4.35% | -23.2 | -8.95% | -0.35%
S=C=NCCCCCCCCCCCCN=C=S | 94.4% (active) | 89.5% (active) | 94.2% (active) | 58.5 | 89.7% (active) | 94.7% (active)
COc1cc(/C=N/N2CC(=O)N(c3ccccc3)CC2=O)cc(OC)c1 | -469% | 18.1% | 23.7% | 7.1 | 10.8% | 13.1%
NC(=O)CNC(=O)c1ccc(N)cc1 | 16.8% | 7.6% | 11.2% | 15.6 | 1.25% | 18.4%
OCC1(OC2OC(CF)C(O)C(O)C2O)OC(CF)C(O)C1O (stereo unspecified) | -1.1% | 0.75% | -5.65% | -23.5 | 3.3% | 3.85%
N=C1C(O)C2(I)c3ccccc3N3C(=N)C(O)C4c5ccccc5N1C4C32 (stereo unspecified) | 5.55% | 2.85% | -38.5% | -5.8 | -29.4% | 8.95%
